Screening data (PubChem)
ELG1 repair inh – blocks ELG1-dependent DNA repair in HEK293T cells. HEK293T ELG1-luciferase reporter, luminescence, 16 h; DNA damage induced by 5-fluorouridine. Potency, µM (titrated, usually from 46.1 µM), without a hit: top-dose activity change, negative = inhibition, actives largely listed as inhibitors. actives 2.3% (n = 330,000); also: potency is read from the fitted curve at half-maximal effect; nearly all actives have a fitted effect of over 55% in size
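5-Fluorouridine DNA damage + compound/DMSO, 2,000 cells/well, 16 h, 37 °C/5% CO2. ONE-Glo, 30 min RT, luminescence. Readout = decrease in reporter signal.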
IL1B secr inh – inflammasome signaling inhibition, IL-1 beta readout; THP-1 LPS/ATP IL-1B secretion, AlphaLISA, 16 h; stronger effect = lower value; activity change, % at 57.5 µM; actives 4.7% (n = 360,000); AID 743279; in the data active = activity change below about -50%; inconclusive = mostly about -30% to -49%
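Secreted IL-1B measured by AlphaLISA bead assay after 16 h compound exposure of THP-1 cells; compounds (final up to 57.5 uM) added 1 h before LPS (250 ng/mL) and ATP (1.25 mM) stimulation; lower signal means less secretion.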
HT1080 IDH1KD tx – toxicity to HT-1080 IDH1 knockdown cells (counter line) | HT-1080 IDH1 knockdown viability, ATP luminescence, 48 h | Potency, µM (titrated, usually from 46.1 µM), for inactives: at the top dose activity, negative = toxicity, actives largely listed as cytotoxic | actives 2% (n = 360,000);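 also: potency is read from the fitted curve at half-maximal effect; 0% = DMSO wells and -100% = cell-free medium wells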
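In this qHTS, HT-1080 cells depleted of IDH1 are exposed for 48 h at 37 °C to compound titrations. Toxicity is scored from CellTiter-Glo luminescence, with DMSO as full viability and medium alone as none.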
TDP1 cell CPT – DT40-hTDP1 cell growth loss with CPT; chicken DT40 Tdp1-/-;hTDP1 cells + 20 nM CPT, ATP luminescence, 48 h; Potency, µM (top dose mostly 46.2 µM), without a hit: at the highest dose activity change, negative = growth inhibition, actives largely listed as inhibitors; actives 12% (n = 420,000); also: potency is read from the fitted curve at half-maximal effect; nearly all actives have a fitted effect of over 55% in size
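Cell growth measured by CellTiter-Glo luminescence after a minimum 48 h, 37 C compound exposure with 20 nM CPT in Tdp1-knockout DT40 cells stably expressing hTDP1, seeded 400/well; qHTS titration format.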
HT1080-NT tox – kills 2HG-producing HT-1080-NT fibrosarcoma cells; HT-1080-NT fibrosarcoma viability, CellTiter-Glo ATP luminescence, 48 h; actives 1.6% (n = 360,000); Potency, µM (top dose mostly 46.1 µM), without a hit: at the highest dose activity, negative = less viability, most hits filed as cytotoxic;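 also: NT is the 2HG producing partner of a matched IDH1 knockdown line; potency is read from the fitted curve at half-maximal effect; 0% = DMSO-treated cells and -100% = media-only wells without cells; nearly all actives have a fitted effect of over 55% in size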
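Viability by CellTiter-Glo luminescence after 48 h compound exposure at 37C of HT-1080-NT cells (750/well, RPMI, 5% FBS). % activity scaled between DMSO wells and medium-only wells, then curve-fitted and categorized by curve class.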
TDP1 cell noCPT – qHTS for Inhibitors of human tyrosyl-DNA phosphodiesterase 1 (TDP1): qHTS in cells in absence of CPT; AID 686978, 2013; DT40 Tdp1-/- hTDP1 cells, no CPT, ATP luminescence, 48 h; Potency, µM (doses to about 46.2 µM), for inactives: at the highest dose activity change, negative = growth inhibition, usual class: inhibitors; actives 15% (n = 420,000); also: potency is read from the fitted curve at half-maximal effect; nearly all actives have a fitted effect of over 55% in size
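Seeded 400 DT40-hTDP1 cells/well (vehicle DMSO, no 20 nM CPT); pinned compounds; ≥48 hr at 37 °C; CellTiter-Glo luminescence as viability measure.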
The depositor's hits bear a star; u = inconclusive; x = not tested or not shown; [ ] = remark or other dose. Only some compounds are listed: those with a hit (about 19% of all), similar ones and a draw of the others. Unless noted, calls follow the shape of the dose curve; as a rule, active = well fitted curve in the direction sought with a large enough effect; inconclusive = small, poorly fitted or top-dose-only effect, or another doubt; inactive = no such curve, though single readings can be large; an effect the other way counts as inactive or inconclusive. Unless noted, % is scaled to controls: 0 for no effect and ±100 for the full control effect.

SMILES	ELG1 repair inh	IL1B secr inh	HT1080 IDH1KD tx	TDP1 cell CPT	HT1080-NT tox	TDP1 cell noCPT
CCCC1COC(Cn2cncn2)(c2ccc(C)cc2)O1 (stereo not drawn)	-1%	9	10%	23µM*	0%	11µM*
CC(C)(C)c1ccc(C(=O)NN2C(=O)CSC2=S)cc1	u	0	9%	10%	6%	11%
CCc1ccc(C(=O)c2cn(CC(=O)Nc3ccc4c(c3)OCO4)c3ccc(CC)cc3c2=O)cc1	x	x	x	-4%	x	u
CCc1nc(SCC(=O)NCc2ccc(F)cc2)c2c(=O)n(C)c(=O)n(C)c2n1	12%	15	1%	-3%	11%	-5%
Cc1[nH]c(=O)[nH]c(=O)c1/C=N/NC(=O)[C@H](C)N	6%	-12	16%	-4%	1%	u
CCc1cc(C(=O)Nc2ccc(OC)nc2)sc1C	u	0	10%	3%	4%	-17%
CSC(=S)NN=C(C)c1cccc(C)n1	x	u	u	0.033µM*	-26%	0.018µM*
Cc1ccc2cc(CNCc3cccc4ccccc34)c(N3CCC(O)CC3)nc2c1	x	x	x	-2%[9.04 µM]	x	-29%
COC(=O)c1c(-c2ccccc2)csc1NC(=O)c1c(-c2ccccc2)noc1C	u	-23	u	-17%	-4%	u
O=C(C1=C[C@H](c2csc3ccccc23)C[C@H](OCCCCO)O1)N1CCN(Cc2ccccc2)CC1	2%	-6	-1%	26µM*	-10%	u
Cc1cccc2sc(N(Cc3cccnc3)C(=O)CCS(=O)(=O)c3ccccc3)nc12	x	x	x	2.9µM*	x	3.3µM*
COc1ccc(S(=O)(=O)N2CCCCCC2)cc1NC(=O)CCNC(=O)c1ccccc1Cl	x	-1	3%	-13%	-3%	-27%
CCc1ccc(NC(=O)Cn2c(=O)n(CCC(=O)NCCc3ccc(OC)c(OC)c3)c(=O)c3ccccc32)cc1	x	x	x	-4%	x	3%
Cc1cccc(N(CC(=O)NC2CCCCC2)C(=O)CCCC(=O)Nc2ccccn2)c1C	0%	-15	-1%	4%	-3%	-23%
CCOc1ccc(S(=O)(=O)Nc2cc(OC)c(OC)cc2C(=O)O)cc1	2%	17	20%	-9%	12%	2%
O=C(NCC[C@H]1CC[C@@H](NC(=O)C2CCOCC2)[C@@H](CO)O1)Nc1ccc(Cl)cc1	x	5	17%	9%	9%	-2%
O=C1N[C@@H](Cc2ccccc2)COC(=O)[C@H](Cc2ccc(F)cc2)C/C=C\C[C@H]1CC(=O)N(CCO)Cc1ccccc1	u	-26	u	21µM*	-24%	8.2µM*
CC(=O)Oc1ccc(Cn2c(C)c(C(=O)NCc3cccc(C(F)(F)F)c3)sc2=O)cc1	x	-27	u	u	u	u
COc1ccc(OC2C(=O)N(Cc3ccc4c(c3)OCO4)C2c2cccs2)cc1 (stereo not drawn)	u	-81*	-25%	u	u	u
Cc1ccccc1C1(CC(=O)N2CCCC(C)C2)CC(=O)N(Cc2cccnc2)C1=O (stereo not drawn)	x	x	x	19%[9.04 µM]	x	-28%
CC1CCCN(c2ncnc3c2cnn3-c2ccc(Cl)cc2)C1 (stereo not drawn)	u	52	23%	2%	19%	-27%
CNC(=O)c1ccccc1Sc1cccc2cccc(C(=O)O)c12	1%	7	19%	0%	11%	10%
COc1ccc(NC(=O)N[C@H]2CC[C@@H](CC(=O)NC3CCC3)O[C@@H]2CO)cc1	x	-4	21%	7%	22%	3%
CCOCC(=O)N1CCN(c2cccc(Cl)c2)CC1	-4%	-5	9%	-11%	6%	u
CCNC(=O)/C=C1\NC(C)(C)Cc2c1ccc1ccccc21	0%	u	-3%[9.24 µM]	u	u	21µM*
SMILES	ELG1 repair inh	IL1B secr inh	HT1080 IDH1KD tx	TDP1 cell CPT	HT1080-NT tox	TDP1 cell noCPT
CCc1ccc(-n2c(SCc3ccccc3F)nc3[nH]ncc3c2=O)cc1	x	x	x	21µM*	x	16µM*
NC(=O)CC(NC(=O)c1ccccc1)c1ccc(NC2CCCC2)c([N+](=O)[O-])c1 (stereo not drawn)	u	-1	-3%	4.6µM*	-3%	18µM*
Cc1cccc(C=Nc2ccc3c4c(cccc24)CC3)c1O	u	23	0%	-22%	5%	-5%
C1=Nc2ccccc2/C1=C/c1ccccc1	x	x	x	4.5µM*	x	13µM*
CCCCCOc1ccc(C2NC(=O)NC2=O)cc1 (stereo not drawn)	u	3	-4%	-23%	10%	-16%
CC(C)(C)c1ccc(Cn2nnc3c(=O)[nH]c(C4CCN(C(=O)c5ccco5)CC4)nc32)cc1	10µM*	-67*	u	-20%	u	u
COc1ccc(Cl)cc1-c1cc(C(=O)Nc2ccc(F)cc2)[nH]n1	x	0	-18%	u	-20%	-10%
O=C(CNS(=O)(=O)/C=C/c1ccccc1)OCC(=O)N1CCC(Cc2ccccc2)CC1	-2%	-84*	0%	-11%	-3%	-29%
CC(C)c1onc(C(=O)Nc2cccnc2Cl)c1[N+](=O)[O-]	8%	4	2%	23µM*	10%	u
Cc1cc(C(=O)Nc2c(C)nc3ccccn3c2=O)ccc1[N+](=O)[O-]	x	x	x	-29%	x	-18%
Cc1ccc(NC(=O)c2cccs2)cc1NC(=O)c1ccc(F)cc1	u	-60*	u	7%	-23%	u
O=C(NCCc1nnc2n1CCN(Cc1ccsc1)CC2)c1ccc(F)cc1	x	x	x	-1%	x	-7%
COc1cc(/C=N/Nc2ccccn2)cc(OC)c1O	u	-100*	-21%	u	-11%	u
COc1ccc(Nc2nc(NCc3cccs3)nc3ccsc23)cc1OC	x	-87*	u	26µM*	u	18µM*
CC1=C(C(=O)NC2CCCc3c2cnn3-c2cccc(C)c2C)OCCO1 (stereo not drawn)	u	-22	u	21µM*	-12%	8.2µM*
